Assay outcomes: PubChem, The Scripps Research Institute Molecular Screening Center
MsrA act: activates bovine MsrA enzyme; purified bovine MsrA, absorbance read-out; activation, % at 10.6 µM; hit rate 0.3% among 360,000; AID 602163; in the data active = activation above about 7.5%;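 note: 0% = vehicle and 100% = reference activator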
HGIII-sPLA2 inh: Blocks human group III sPLA2 activity; AID 743126; hit rate 0.56% among 370,000; QFRET BODIPY PC-A2 liposome hydrolysis, fluorescence; inhibition, % at 12.2 µM;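 active = inhibition above mean plus 3 SD of compounds lying within the high and low control bounds, cut at about 19% in these data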;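 note: 0% = median of test compound wells and 100% = no enzyme DMSO wells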
Target sequence (Q9NZ20 whole entry, looked up): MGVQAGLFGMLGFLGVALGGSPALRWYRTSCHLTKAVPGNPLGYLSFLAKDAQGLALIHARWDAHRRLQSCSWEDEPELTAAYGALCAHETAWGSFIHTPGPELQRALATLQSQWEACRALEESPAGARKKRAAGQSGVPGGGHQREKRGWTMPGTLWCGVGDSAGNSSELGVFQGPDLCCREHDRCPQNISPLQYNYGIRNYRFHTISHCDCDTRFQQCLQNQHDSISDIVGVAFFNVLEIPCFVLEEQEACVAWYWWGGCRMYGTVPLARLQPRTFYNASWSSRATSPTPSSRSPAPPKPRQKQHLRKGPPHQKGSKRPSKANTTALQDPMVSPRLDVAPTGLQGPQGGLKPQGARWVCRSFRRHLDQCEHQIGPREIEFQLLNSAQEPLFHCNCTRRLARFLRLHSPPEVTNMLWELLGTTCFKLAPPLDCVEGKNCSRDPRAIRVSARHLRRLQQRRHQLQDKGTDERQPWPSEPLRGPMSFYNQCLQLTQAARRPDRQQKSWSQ
MsrA inh: inhibitors of bovine MsrA | purified bovine MsrA, absorbance read-out | AID 651718 | inhibition, % at 15.5 µM | hit rate 0.75% among 360,000; in the data active = inhibition above about 4.5%;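 note: 0% = vehicle wells with enzyme and 100% = reference inhibitor wells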
rCAG binder: r(CAG) repeat RNA binding; AID 651821; inhibition, % at 3 µM; TO-PRO-1 dye displacement fluorescence; hit rate 1.3% among 370,000;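 active = inhibition above the plate cutoff, the mean of all test compounds on that plate plus 3 SD, cut at about 35% in these data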;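 note: 0% = DMSO alone and 100% = 100 µM mitoxantrone as full dye displacement; higher means more dye released from RNA so lower well fluorescence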
rCAG bind conf: r(CAG) RNA repeat binding, confirmation; shares compounds with rCAG binder; hit rate 70% among 4,300; inhibition, % at 3 µM; TO-PRO-1 dye displacement fluorescence;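 active = inhibition above a per-plate cutoff, the mean inhibition of sample wells plus 3 SD, cut at about 35% in these data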;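 note: loss of TO-PRO-1 fluorescence as compound displaces dye from 1x1 AA loop RNA; 0% = DMSO only wells and 100% = 100 µM mitoxantrone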
dCAG dye counter: disrupts DNA CAG TO-PRO-1 complex, flagging rCAG hits. shares compounds with rCAG binder. d(CAG) DNA oligo TO-PRO-1 dye displacement, fluorescence. inhibition, % at 3 µM. hit rate 94% among 4,300;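 active = inhibition above its plate's cutoff, the mean test-well inhibition plus 3 SD, cut at about 4.8% in these data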;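 note: 0% = DNA dye mix with DMSO and 100% = 100 µM mitoxantrone; hits displace the dye from DNA and so lower well fluorescence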
An asterisk follows results filed as active; . = no result shown. Compounds with a hit are over-represented: about 2.8% of the library has one in this group of screens.

SMILES	MsrA act	HGIII-sPLA2 inh	MsrA inh	rCAG binder	rCAG bind conf	dCAG dye counter
CC(=O)NCCc1nc2cc(NC(=O)c3cccs3)ccc2n1C	3	-1	2	-2	.	.
Cc1cc(O)c(C(C)C)cc1N=Cc1ccc([N+](=O)[O-])cc1	-1	8	1	4	.	.
CCCCN(C)S(=O)(=O)c1ccc(C(=O)Nc2nnc(-c3ccco3)o2)cc1	0	-16	3	37*	27	8.2*
CCNC(=S)NNC(=O)c1cc(-c2ccc(OCC)cc2)nc2ccccc12	-12	8	3	43*	48*	16*
Cc1cccc(N2C(=O)C(O)=C(C(=O)c3cccs3)C2c2cccc(Oc3ccccc3)c2)n1 (stereo not drawn)	-3	-10	0	45*	40*	10*
CCn1nc(NS(=O)(=O)c2ccccc2)c2cc3cccc(C)c3nc21	-2	-5	1	41*	33	11*
O=C(NCc1cccs1)c1cccc(Nc2nc3ccc(Br)cc3[nH]2)c1	-2	-3	0	1	.	.
COc1ccc(-n2c(O)c(/C=N/NS(=O)(=O)c3ccc(C)cc3)c3ccccc3c2=O)cc1OC	-4	-8	2	66*	59*	24*
Cc1c(Nc2cc(=O)oc3ccccc23)c(=O)n(-c2ccccc2)n1C	-12	5	-1	3	.	.
CN(C(=O)c1ccc(F)c(S(=O)(=O)N2CCOCC2)c1)C1CCCCC1	0	2	0	-2	.	.
COc1cc(/C=C2/SC(=S)N(Cc3ccccc3)C2=O)ccc1O	-8	-8	2	55*	35*	18*
CN(/N=C/c1ccc2c(c1)OCO2)c1nc(N2CCOCC2)nc(N2CCOCC2)n1	-14	-2	1	-6	.	.
Cc1c(Br)c([N+](=O)[O-])nn1CC(=O)Nc1ccccn1	-6	-1	1	5	.	.
COC(=O)c1sccc1NC(=O)c1ccccc1C(=O)O	-5	1	0	-1	.	.
CC(=O)c1cccc(NC(=O)CSc2ccc(-c3ccco3)nn2)c1	-1	-11	0	26	.	.
Cc1cc(S(=O)(=O)Nc2c(C(=O)O)[nH]c3ccccc23)ccc1F	-2	-32	-1	21	.	.
CCOC(=O)c1sc(NC(=O)CSc2nc(C)cc(C)n2)c(C#N)c1C	-1	-4	0	9	.	.
CCN(CC(=O)NCc1ccncc1)S(=O)(=O)c1cc(Cl)ccc1Cl	-1	4	-1	-2	.	.
CCCCCOC(=O)Nc1ccc(S(=O)(=O)Nc2cccc([N+](=O)[O-])c2)cc1	-3	-72	0	48*	45*	10*
C/C=C/COC(=O)c1[nH]c2c(c1C)C(=O)CC(c1ccco1)C2 (stereo not drawn)	-3	5	1	38*	12	9.4*
Cc1cc(Cl)ccc1OC(C)C(=O)Nc1ccc(S(=O)(=O)Nc2cnc3ccccc3n2)cc1 (stereo not drawn)	-6	-108	1	80*	90*	57*
O=C(O)Cc1ccc(N=Nc2c(O)c(C(=O)O)cc3ccccc23)cc1	-13	0	0	87*	58*	23*
COC(=O)[C@]12CCCCC=C1N(Cc1ccc(Cl)cc1Cl)C(=O)[C@H](CC(=O)N1CCCCC1)C2	-2	-9	-1	6	.	.
COc1ccccc1COc1ccc2c(C)c(CCC(=O)O)c(=O)oc2c1C	0	0	0	4	.	.
CCOC(=O)C(C)N1C(=O)S/C(=C\c2ccc(-c3ccccc3C(=O)O)o2)C1=O (stereo not drawn)	-2	-9	2	37*	40*	12*
SMILES	MsrA act	HGIII-sPLA2 inh	MsrA inh	rCAG binder	rCAG bind conf	dCAG dye counter
Cc1ccc(-c2ccc(/C=N/O)o2)cc1[N+](=O)[O-]	-5	-16	2	4	.	.
CN(C)CCn1c(=O)n(C2CCCCC2)c(=O)c2c3c(sc21)CCCCC3	-7	-4	-1	-2	.	.
COc1cc(/C=C2/C(=N)N3N=C(CC(=O)N4CCOCC4)SC3=NC2=O)ccc1OCc1ccc(F)cc1	3	-21	2	36*	77*	35*
COc1cc(-c2c(C#N)c(=O)[nH]c3c2c(C)nn3-c2ccccc2)ccc1O	-4	-36	2	36*	30	6.3*
CCOC(=O)c1c(NC(=O)C2C3C=CC(C3)C2(C)C(=O)O)sc2c1CCCC2 (stereo not drawn)	-3	-7	2	43*	46*	15*
CCOC(=O)N1CCN(CC(=O)c2ccc(O)c(C)c2O)CC1	-3	0	2	-2	.	.
O=C1CS/C(=N/N=C/c2ccc(OS(=O)(=O)c3ccccc3)cc2)N1	-2	-7	3	40*	38*	9.7*
CCCCc1ccc(CC(=O)Nc2cc(S(=O)(=O)N3CCOCC3)ccc2O)cc1	-1	-44	-1	48*	51*	16*
COC(=O)c1sc(-c2ccc(Cl)cc2)cc1NC(=O)c1ccccc1C(=O)O	-5	0	3	71*	80*	46*
O=C1C=C(O)c2c(O)cc(O)c(O)c2C1=O	-4	12	1	56*	20	5.2*
CC(=O)Nc1cccc(/C(C)=N/Nc2ccc(S(=O)(=O)Nc3ccccc3C(=O)O)cc2[N+](=O)[O-])c1	-3	-25	1	85*	94*	80*
CS(=O)(=O)N(Cc1ccccc1)c1ccc(C(=O)Nc2ccccc2C(=O)O)cc1	0	-36	0	65*	57*	13*
O=C(N/N=C/c1cc([N+](=O)[O-])ccc1O)C12CC3CC(CC(C3)C1)C2	-5	-2	2	0	.	.
C/C(=N\NC(=O)c1nn(C)c(C)c1Br)c1ccc(NC(=O)c2ccoc2C)cc1	0	13	1	4	.	.
COc1ccc(C)cc1NC(=O)c1ccccc1NS(=O)(=O)c1ccc(Cl)s1	-5	-72	2	90*	84*	54*
Cc1ccc(C)c(S(=O)(=O)/N=C2\C=C(NS(=O)(=O)c3ccccc3)C(=O)c3ccccc32)c1	-3	-9	-1	67*	90*	69*
Cc1nc2c(C(=O)NCCC(C)C)c[nH]n2c(=O)c1Cc1ccccc1F	1	-108	0	69*	76*	42*
Cc1nnc(SCC(=O)Nc2cc(C(F)(F)F)ccc2Cl)n1C	-2	-1	-2	-3	.	.
Cc1nc(Nc2cccc(C(F)(F)F)c2)nc2c1C(=O)CC(C)C2 (stereo not drawn)	-2	0	0	0	.	.
COc1ccc(CCC(=O)NNC(=O)Nc2cccc(Cl)c2)cc1	4	-10	2	-4	.	.
O=C1C2C3C=CC(C3)C2C(=O)N1/N=C/c1cn(Cc2ccccc2)c2ccccc12 (stereo not drawn)	-2	-6	1	0	.	.
O=C(O)c1ccc(Nc2nc(-c3cc4ccccc4oc3=O)cs2)cc1O	-6	-21	3	72*	84*	48*
O=C(O)c1ccccc1-c1ccccc1C(=O)Nc1ccc(-c2nc3cc(Cl)ccc3o2)cc1	-2	-53	4	71*	85*	54*
